Results from PubChem BioAssay (Tox21).
Several values for one entry are separate records, joined by “and”; a condition that tells them apart may be missing. Equal values may be shown once. Inconclusive results are not listed. A call without a number means that no potency is given here. A structure can be active in one record and inactive in another. Activity calls are given as the source filed them. Unless noted, calls follow the shape of the dose curve; as a rule, active = well fitted curve in the direction sought with a large enough effect in the repeat runs; inconclusive = weak or mixed curves; inactive = no such curve, though single readings can be large; an effect the other way counts as inactive or inconclusive.

Experiments:
[1] = target: Retinoic acid receptor RXR-alpha (Homo sapiens) (UniProt P19793); assay: qHTS assay to identify small molecule agonists of the RXR signaling pathway (AID 1159527; calls by dose curve; also: nearly all actives have a fitted effect of over 35% in size; also: potency is read from the fitted curve at half-maximal effect)
Procedure, shortened: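 Compounds in DMSO were added to RXR-alpha-UAS-bla HEK 293T cells kept in 2% charcoal-stripped serum, and incubated 16 hr at 37 C with 5% CO2. Reporter signal came from a 2 hr B/G FRET substrate step.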

[2] = qHTS assay to identify small molecule agonists of the RXR signaling pathway - cell viability counter screen (AID 1159529); also: nearly all actives have a fitted effect of over 50% in size; also: potency is read from the fitted curve at half-maximal effect
Procedure, shortened: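 Counter screen: CellTiter-Glo luminescence. Cells: RXR-alpha-UAS-bla HEK 293T. Medium: 2% charcoal-stripped FBS. Treatment: 16 h, 37 C. Reagent incubation: 30 min, RT.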

[3] = qHTS assay to identify small molecule antagonists of the retinoid acid receptor (RAR) signaling pathway - cell viability counter screen (AID 1159551); also: nearly all actives have a fitted effect of over 35% in size
Procedure, shortened: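 Seed C3RL4 cells; next day add compound, then retinol to 1 uM final; incubate 6 h at 37 C; add CellTiter-Glo; read luminescence after 30 min at RT.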

[4] = qHTS assay to identify small molecule antagonists of the estrogen related receptor (ERR) signaling pathway from Tox21 library - cell viability counter screen (AID 1224834); also: nearly all actives have a fitted effect of over 30% in size; also: potency is read from the fitted curve at half-maximal effect
Procedure, shortened: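 CellTiter-Fluor fluorescence measured; ERR cells; 17.5 h compound incubation at 37 C; 30 min reagent step.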

[5] = qHTS assay to identify small molecule agonists of the constitutive androstane receptor (CAR) signaling pathway - cell viability counter screen (AID 1224836); also: nearly all actives have a fitted effect of over 45% in size
Procedure, shortened: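 Double-stable HepG2 hepatoma cells (hCAR plus CYP2B6-2.2kb) are treated for 23 h at 37 C with test compounds in 15-point concentration series. PK11195 at 0.75 uM final is co-added. Cell viability is quantified by CellTiter-Fluor.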

[6] = target: Luciferin 4-monooxygenase (Photinus pyralis) (UniProt P08659); assay: qHTS assay to identify small molecule inhibitors of firefly luciferase (AID 1224835); also: nearly all actives have a fitted effect of over 25% in size
Procedure, shortened: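 Inhibition of purified Photinus luciferase is measured by luminescence. Substrate levels (D-luciferin, ATP) sit at their KM values. Each compound is tested in a concentration series.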

[7] = qHTS assay to identify small molecule antagonists of the retinoic acid receptor (RAR) signaling pathway (AID 1159552; also: nearly all actives have a fitted effect of over 50% in size)
Procedure, shortened: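 Antagonism of retinol-induced RARE reporter activity was measured in C3RL4 cells. Exposure to compounds and 1 uM final retinol lasted 6 hr at 37 C, with luminescence as endpoint.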

[8] = qHTS assay to identify small molecule antagonists of the estrogen related receptor (ERR) signaling pathway - cell viability counter screen (AID 1224818);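 also: viability measured after 17.5 h of compound exposure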
Procedure, shortened: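 In the same ERR cell assay, compound-treated wells (17.5 h, 37 C) were multiplexed with a fluorogenic viability reagent, CellTiter-Fluor, read after 30 min to flag cytotoxic substances.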

[9] = qHTS assay to identify small molecule antagonists of the estrogen related receptor signaling pathway with the pleiotropic PPARgamma coactivator (PGC) cell viability counter screen (AID 1224822)
Procedure, shortened: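 Compounds in DMSO, with positive and negative controls, were applied to PGC/ERR cells (2,000/well) and left 17.5 h at 37 C before CellTiter-Fluor detection.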

[10] = qHTS assay to identify small molecule agonists of the retinoic acid receptor (RAR) signaling pathway (AID 1159553); details: C3RL4 RARE luciferase reporter, agonist, 6 h; activation: at 73.3 µM (top of the series) unless noted
Procedure, shortened: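 Activation of retinol signaling was monitored via a RARE luciferase reporter in C3RL4 cells. After 6 hr compound treatment at 37 C, detection reagent was added for 30 min at room temperature before luminescence reading.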

Chain of Retinoic acid receptor RXR-alpha (Homo sapiens) (P19793 whole entry, looked up): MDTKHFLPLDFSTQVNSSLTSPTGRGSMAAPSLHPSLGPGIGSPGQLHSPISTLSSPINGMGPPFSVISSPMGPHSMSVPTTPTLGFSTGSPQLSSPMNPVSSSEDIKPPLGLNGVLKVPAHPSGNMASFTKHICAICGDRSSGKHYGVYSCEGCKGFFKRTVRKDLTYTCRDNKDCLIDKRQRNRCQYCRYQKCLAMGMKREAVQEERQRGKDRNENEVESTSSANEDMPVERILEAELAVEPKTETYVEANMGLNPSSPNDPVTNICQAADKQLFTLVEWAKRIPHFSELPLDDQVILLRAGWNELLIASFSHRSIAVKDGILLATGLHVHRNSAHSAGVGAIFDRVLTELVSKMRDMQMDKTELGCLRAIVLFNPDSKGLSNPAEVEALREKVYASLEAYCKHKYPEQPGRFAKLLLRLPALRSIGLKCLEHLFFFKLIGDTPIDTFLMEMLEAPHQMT
Chain of Luciferin 4-monooxygenase (Photinus pyralis) (P08659 whole entry, looked up): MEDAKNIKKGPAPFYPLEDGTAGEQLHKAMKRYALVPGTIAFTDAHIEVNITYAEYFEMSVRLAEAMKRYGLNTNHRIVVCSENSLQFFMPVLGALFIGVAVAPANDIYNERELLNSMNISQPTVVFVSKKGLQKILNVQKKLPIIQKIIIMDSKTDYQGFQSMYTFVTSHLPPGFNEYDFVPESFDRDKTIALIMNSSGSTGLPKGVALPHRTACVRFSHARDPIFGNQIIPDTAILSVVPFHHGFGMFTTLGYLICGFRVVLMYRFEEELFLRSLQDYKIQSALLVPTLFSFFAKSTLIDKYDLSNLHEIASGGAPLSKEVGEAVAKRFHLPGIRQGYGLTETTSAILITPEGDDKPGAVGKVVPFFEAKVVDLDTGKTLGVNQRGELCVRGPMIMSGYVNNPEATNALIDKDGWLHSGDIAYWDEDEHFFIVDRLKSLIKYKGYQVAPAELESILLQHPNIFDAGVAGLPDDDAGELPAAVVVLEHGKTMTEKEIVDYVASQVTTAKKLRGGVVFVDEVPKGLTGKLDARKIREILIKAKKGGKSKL

Compound	Potency [1]	Potency [2]	outcome [3]	Potency [4]	Potency [5]	Potency [6]	Potency [7]	outcome [8]	outcome [9]	Potency [10]
CN(C)[C@@H]1C(=O)C(C(N)=O)=C(O)[C@@]2(O)C(=O)C3=C(O)c4c(O)cccc4[C@@](C)(O)[C@H]3C[C@@H]12	inactive	inactive	inactive	inactive	inactive	–	–	–	–	–
ClCc1cccnc1	inactive	inactive	inactive	inactive	inactive	inactive	–	–	–	–
NCCc1ccc(O)cc1	–	48.6 µM (active) and inactive	inactive	inactive	inactive	inactive	inactive	inactive	inactive	–
CCOP(=S)(OCC)Oc1cnc2ccccc2n1	–	inactive	inactive	inactive	inactive	inactive	inactive	–	–	–
Nc1c(Cl)c(Cl)nc(C(=O)O)c1Cl	–	inactive	inactive	inactive	inactive	inactive	–	–	–	–
C[C@]12CC[C@H]3[C@@H](CC[C@@]45O[C@@H]4C(O)=C(C#N)C[C@]35C)[C@@H]1CC[C@@H]2O	–	inactive	inactive	inactive	inactive	inactive	–	–	–	–
O=C(NC(=O)c1c(F)cccc1F)Nc1cc(Cl)c(OC(F)(F)C(F)C(F)(F)F)cc1Cl (stereo unspecified)	inactive	inactive	inactive	inactive	inactive	inactive	–	–	–	–
CC(C)(C)C(O)(CCc1ccc(Cl)cc1)Cn1cncn1 (stereo unspecified)	inactive	inactive	inactive	–	inactive	inactive	–	–	–	–
CCCN(CCC)c1c([N+](=O)[O-])cc(C(F)(F)F)cc1[N+](=O)[O-]	–	inactive	inactive	inactive	inactive	inactive	–	–	–	–
c1ccc2c(c1)oc1ccccc12	–	inactive	inactive	inactive	inactive	–	–	–	–	–
Cc1ccc([N+](=O)[O-])cc1C	–	inactive	inactive	inactive	inactive	inactive	–	–	–	inactive
CCCCCCCCCCCC#N	inactive	inactive	inactive	inactive	inactive	inactive	–	–	–	–
COC(=O)c1ccccc1C(=O)OC	–	inactive	inactive	inactive	inactive	inactive	–	–	–	inactive
O=[N+]([O-])c1ccc(Oc2ccc(Cl)cc2Cl)cc1	696 nM (active)	43.9 µM (active) and inactive	inactive	inactive	inactive	inactive	–	–	–	–
COC(=O)NC(=S)Nc1ccccc1NC(=S)NC(=O)OC	inactive	inactive	inactive	inactive	inactive	inactive	–	–	–	–
CCOC(=O)c1ccccc1C(=O)OCC	–	inactive	inactive	inactive	inactive	inactive	–	–	–	inactive

Compound	Potency [1]	Potency [2]	outcome [3]	Potency [4]	Potency [5]	Potency [6]	Potency [7]	outcome [8]	outcome [9]	Potency [10]
CCCN(CCC)N=O	inactive	inactive	inactive	inactive	inactive	inactive	–	–	–	–
CCCCN(CC)C(=O)SCCC	–	inactive	inactive	inactive	inactive	inactive	–	–	–	inactive
CCCC1COC(Cn2cncn2)(c2ccc(Cl)cc2Cl)O1 (stereo unspecified)	–	inactive	inactive	49.4 µM (active) and 54.5 µM (active)	inactive	inactive	–	–	–	–
COC(=O)c1ccccc1N	–	inactive	inactive	inactive	inactive	inactive	–	–	–	–
CC(Oc1ccc(Cl)cc1Cl)C(=O)O (stereo unspecified)	–	inactive	inactive	inactive	inactive	inactive	–	–	–	–
CCCCN(CCCC)SN(C)C(=O)Oc1cccc2c1OC(C)(C)C2	–	–	inactive	inactive	inactive	inactive	–	–	–	–
CCC(C)(CC)c1cc(NC(=O)c2c(OC)cccc2OC)on1	–	inactive	inactive	–	inactive	inactive	inactive	–	–	inactive
CN(N=O)c1ccccc1	inactive	inactive	inactive	inactive	inactive	inactive	–	–	–	–
O=C1CCCN1	inactive	inactive	inactive	inactive	inactive	inactive	–	–	–	–
CCNc1nc(NC(C)(C)C)nc(SC)n1	–	inactive and 49 µM (active)	inactive	inactive	inactive	inactive	inactive	–	–	inactive
Clc1ccccc1Cl	inactive	inactive	inactive	inactive	inactive	inactive	–	–	–	–
COCCl	inactive	inactive	inactive	inactive	inactive	inactive	–	–	–	–
C=CCO	inactive	inactive	inactive	inactive	inactive	inactive	–	–	–	–
CCC[CH2][Sn]([Cl])([Cl])[Cl]	inactive	inactive	inactive	inactive	inactive	inactive	–	–	–	–
O=S(=O)(c1ccc(Cl)cc1)c1cc(Cl)c(Cl)cc1Cl	–	inactive	inactive	inactive	inactive	inactive	–	–	–	–
